Screening results: PubChem, National Center for Advancing Translational Sciences (NCATS)
Shown are actives, neighbours in structure and some others; about 12% of the full set was active somewhere.
JMJD2A Tudor inh – qHTS Assay for Inhibitors of JMJD2A-Tudor Domain; Lysine-specific demethylase 4A (Homo sapiens), O75164; AlphaScreen JMJD2A-Tudor / H3K4me3 peptide binding; Potency, µM (highest dose often 114 µM), for the others: top-dose activity change, negative = inhibition, actives largely listed as inhibitors; 4.4% of 390,000 active; also: % is scaled to controls: 0 for no effect and ±100 for the full control effect; nearly all actives have a fitted effect of over 50% in size
HP1b binding inh – HTS for Inhibitors of HP1-beta Chromodomain Interactions with Methylated Histone Tails | Potency, µM (highest dose often 114 µM), for inactives: at the top dose activity change, negative = inhibition, most hits filed as inhibitors | Chromobox protein homolog 1 (Homo sapiens), P83916 | AlphaScreen HP1-beta / biotin-H3K9me3 peptide binding | AID 540317, 2011 | 0.56% of 390,000 active; also: nearly all actives have a fitted effect of over 70% in size
Target sequence (P83916 whole entry, looked up): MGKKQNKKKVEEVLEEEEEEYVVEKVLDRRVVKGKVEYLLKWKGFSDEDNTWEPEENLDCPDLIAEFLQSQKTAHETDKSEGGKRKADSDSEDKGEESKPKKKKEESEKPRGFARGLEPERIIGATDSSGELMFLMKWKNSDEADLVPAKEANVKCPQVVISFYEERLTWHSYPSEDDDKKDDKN
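Compound inhibition of the preformed complex between 50 nM HP1-beta and 50 nM biotinylated H3K9me3 peptide was read by AlphaScreen. Buffer was PBS pH 7.4 with 0.01% Tween-20. Incubations ran 30 min at room temperature, with 10 ug/mL donor/acceptor beads.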
PLK1 PBD block – qHTS for Inhibitors of PLK1-PDB (polo-like kinase 1 - polo-box domain): Primary Screen; Serine/threonine-protein kinase PLK1 (Homo sapiens), P53350; Plk1 PBD binding of FITC phosphopeptide, fluorescence polarization; Potency, µM, inactives show max response, negative = inhibition, usual class: inhibitors; 2.8% of 360,000 active; also: series mostly up to about 57 µM; % is scaled to controls: 0 for no effect and ±100 for the full control effect; nearly all actives have a fitted effect of over 65% in size
BAZ2B block – qHTS Assay for Inhibitors of BAZ2B. 4.4% of 360,000 active. Bromodomain adjacent to zinc finger domain protein 2B (Homo sapiens), Q9UIF8. Potency, µM (doses to about 114 µM), inactives show top-dose activity change, negative = inhibition, hits mostly inhibitors. AlphaScreen BAZ2B-H3K14Ac peptide displacement. AID 504333, 2011; also: % is scaled to controls: 0 for no effect and ±100 for the full control effect; nearly all actives have a fitted effect of over 60% in size
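Multi-concentration screen (max 110 uM) measuring displacement of acetylated histone H3 peptide from BAZ2B by AlphaScreen, using 50 nM protein, 50 nM peptide and 10 ug/mL streptavidin donor plus Ni-chelate acceptor beads.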
Sfp PPTase inh – qHTS Assay for Inhibitors of Bacillus subtilis Sfp phosphopantetheinyl transferase (PPTase) | 4'-phosphopantetheinyl transferase ffp (Bacillus subtilis), Q9F4F7 | Biochemical Sfp PPTase activity, qHTS | Potency, µM, without a hit: largest response in the series, negative = inhibition, actives largely listed as inhibitors | 3.5% of 310,000 active;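 also: the enzyme is Sfp with the accession as filed and its product quenches rhodamine fluorescence; 0% = enzyme reaction without inhibitor and -100% = no enzyme wells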
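Sfp 15 nM + cpd, 15 min RT; start w/ rhodamine-CoA 5 uM, BHQ-2-YbbR 12.5 uM (final); 50 mM Hepes pH 7.6, 10 mM MgCl2, 0.01% NP-40, 0.01% BSA; read 525/598 nm at 0 and 30 min.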
G9a inh – qHTS Assay for Inhibitors of Histone Lysine Methyltransferase G9a; 8.8% of 350,000 active; Potency, µM (doses to about 102 µM), for inactives: at the highest dose activity, negative = inhibition, hits mostly inhibitors; G9a H3K9 monomethylation, AlphaScreen, 2 h; Histone-lysine N-methyltransferase EHMT2 (Homo sapiens), Q96KQ7; also: % is scaled to controls: 0 for no effect and ±100 for the full control effect; nearly all actives have a fitted effect of over 75% in size
Target sequence (Q96KQ7 913-1193 limits assumed): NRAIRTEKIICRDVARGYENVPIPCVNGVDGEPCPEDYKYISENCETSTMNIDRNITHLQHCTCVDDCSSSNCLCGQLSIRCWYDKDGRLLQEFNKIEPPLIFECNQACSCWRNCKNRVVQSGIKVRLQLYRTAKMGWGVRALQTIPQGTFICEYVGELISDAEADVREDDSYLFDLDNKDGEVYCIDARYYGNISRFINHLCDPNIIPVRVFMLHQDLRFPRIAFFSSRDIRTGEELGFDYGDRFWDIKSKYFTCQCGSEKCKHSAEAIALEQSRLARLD
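Methyltransferase reactions run at room temperature for 2 h (20 nM enzyme, 500 nM biotin-H3K9 peptide, 20 uM SAM) after a 15 min compound preincubation; product detected by AlphaScreen beads and anti-H3K9me1 antibody.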
The depositor's hits bear a star; [ ] = remark or other dose. Calls follow the shape of the dose curve; as a rule, active = well fitted curve in the direction sought with a large enough effect; inconclusive = small, poorly fitted or top-dose-only effect, or another doubt; inactive = no such curve, though single readings can be large; an effect the other way counts as inactive or inconclusive. Potency is read from the fitted curve at half-maximal effect.

COc1ccc(S(=O)(=O)NCCCC(=O)Nc2ccc(Sc3ccc(N)cc3)cc2)cc1 was read as Sfp PPTase inh 21.1%.
For CCN1C(=O)N[C@@H](CCc2ccccc2)C(C(C)=O)=C1C the results were JMJD2A Tudor inh inconclusive, HP1b binding inh 11.2%, PLK1 PBD block 26.7µM* and Sfp PPTase inh 5.5%.
For Cc1ccc(S(=O)(=O)N2Cc3ccccc3CC2C(=O)N(C)C)cc1 (stereo not given) the results were PLK1 PBD block 2.0%.
For Cc1ccc2ccccc2c1C(O)c1ncc(-c2ccc(Cl)cc2)[nH]1 (stereo not given) the results were PLK1 PBD block -19.9%.
Screening O=C(COc1ccccc1)Nn1cnc2ccccc21 returned JMJD2A Tudor inh -14.6%, HP1b binding inh 30.7%, PLK1 PBD block inconclusive, BAZ2B block inconclusive, Sfp PPTase inh inconclusive and G9a inh 20µM*.
For O=C(O)c1cc(=O)[nH]c(=O)[nH]1 the results were Sfp PPTase inh inconclusive and G9a inh 11.7%[59 µM].
For Cc1cc(C)c2cc3c(N)c(C(=O)N4CCOCC4)sc3nc2c1 the results were JMJD2A Tudor inh -14.3%[57.1 µM], HP1b binding inh 23.2%, PLK1 PBD block inconclusive, BAZ2B block -15.6%, Sfp PPTase inh inconclusive and G9a inh 8.91µM*.
`CC(=O)NCCNc1nc(-c2cccnc2)nc2ccccc12` gave Sfp PPTase inh 17.1% and G9a inh -42.6%[0.501 µM].
Screening Nc1c2c(=O)oc(-c3ccccc3)cc2nn1-c1ccccc1 returned JMJD2A Tudor inh -31.3%, HP1b binding inh 17.8%, PLK1 PBD block 0.1%, BAZ2B block -5.2%, Sfp PPTase inh 3.4% and G9a inh -19.4%[59 µM].
CC(C)(C)C(=O)c1c(N)[nH]c(C(=O)c2ccccc2)c1-c1ccc(C(F)(F)F)cc1 was read as PLK1 PBD block -13.5%.
Screening CCOc1cccc(C(=O)NC(=S)Nc2ccc(N3CCCC3)cc2)c1 returned JMJD2A Tudor inh inconclusive, HP1b binding inh 14.1µM*, PLK1 PBD block -13.7%, BAZ2B block 8.91µM*, Sfp PPTase inh inconclusive and G9a inh inconclusive.
For COc1c(N2CCN[C@H](C)C2)c(F)cc2c(=O)c(C(=O)O)cn(C3CC3)c12 the results were JMJD2A Tudor inh -17.3%, HP1b binding inh 9.6%, PLK1 PBD block inconclusive, BAZ2B block -0.4% and Sfp PPTase inh 3.3%.
Cn1cccc1Cc1nnc(SCC(=O)NCC2CCCO2)n1CCc1ccccc1 (stereo not given) was read as JMJD2A Tudor inh -34.2%, HP1b binding inh 12.1%, PLK1 PBD block -1.9%, BAZ2B block -0.3%, Sfp PPTase inh -9.3% and G9a inh 15.1%[2.33 µM].
For O=[n+]1c2c(n([O-])c3c1CCCC3)CCCC2 the results were JMJD2A Tudor inh -2.6%, HP1b binding inh 14.2%, PLK1 PBD block -2.4%, BAZ2B block 3.8%, Sfp PPTase inh 7.1% and G9a inh 0.7%[59 µM].
For COc1cc(C(=S)N2CCCC2)ccc1OCc1ccc(C)cc1 the results were JMJD2A Tudor inh -28.2%, HP1b binding inh -5.0%, PLK1 PBD block inconclusive, BAZ2B block -36.0%, Sfp PPTase inh -17.6% and G9a inh 31.6µM*.
Screening CCCc1cc(=O)oc2cc(OCC(=O)NCCCn3ccnc3)c(Cl)cc12 returned JMJD2A Tudor inh -22.9%, HP1b binding inh 33.9%, PLK1 PBD block -4.2%, BAZ2B block inconclusive, Sfp PPTase inh 10.0% and G9a inh -8.9%.
For COc1cc(/C=C2/C(=O)ON=C2C)cc(Cl)c1O the results were JMJD2A Tudor inh -24.0%, HP1b binding inh -10.7%, PLK1 PBD block 15.3%, BAZ2B block 56.2µM*, Sfp PPTase inh -11.1% and G9a inh 35.5µM*.
For CCCS(=O)(=O)c1nc(S(=O)(=O)c2ccc(C)cc2)c(NCc2ccco2)s1 the results were JMJD2A Tudor inh -17.9%, HP1b binding inh 18.0%, PLK1 PBD block -4.2%, BAZ2B block -4.0%, Sfp PPTase inh -5.6% and G9a inh 39.8µM*.
Screening COc1cn(-c2ccccc2)nc1C(=O)Nc1ccccc1 returned JMJD2A Tudor inh -9.2%, HP1b binding inh 1.8%, PLK1 PBD block -2.4%, BAZ2B block -4.8%, Sfp PPTase inh -3.6% and G9a inh 50.1µM*.
Screening Cc1ccc(C)c(CNC(=O)c2sc3ncnc(N(C)C4CCCCC4)c3c2C)c1 returned JMJD2A Tudor inh -12.7%, HP1b binding inh 30.4%, BAZ2B block -1.0% and G9a inh 1.6%[59 µM].
Screening CCOc1ccc(N2C(=O)C(Cl)=C(N3CCOCC3)C2=O)cc1 returned JMJD2A Tudor inh -26.9%, HP1b binding inh 25.2%, PLK1 PBD block -20.1%, BAZ2B block -29.4%, Sfp PPTase inh -9.6% and G9a inh 50.1µM*.
Screening O=C(/C=C\c1ccc(O)c(O)c1)O[C@@H](Cc1ccc(O)c(O)c1)C(=O)O returned Sfp PPTase inh 50.1µM*.
Screening COc1cc(O)c(C(CCN2CCCCC2)c2ccc(N(C)C)cc2)c(OC)c1 (stereo not given) returned JMJD2A Tudor inh 39.8µM*, HP1b binding inh inconclusive, PLK1 PBD block 1.4%, BAZ2B block inconclusive, Sfp PPTase inh -17.7% and G9a inh inconclusive.
CC(C)(C)NC(=O)COc1coc(CN2CCN(C(=O)c3ccco3)CC2)cc1=O was read as JMJD2A Tudor inh 4.1%, HP1b binding inh 44.3%, PLK1 PBD block -16.7%, BAZ2B block -3.2% and G9a inh 1.3%[0.501 µM].
For Cc1ccc(C2=NS(=O)(=O)N(C)C(C(=O)NC(C)c3ccccc3)=C2)cc1 (stereo not given) the results were JMJD2A Tudor inh -26.8%, HP1b binding inh 24.4%, PLK1 PBD block 7.3%, BAZ2B block -34.0%, Sfp PPTase inh 16.2% and G9a inh -1.0%.
Screening CCC(CC)C(=O)Nc1cccc(SC)c1 returned BAZ2B block -3.8%, Sfp PPTase inh 0.1% and G9a inh 10.8%.
